Results reported in PubChem BioAssay AID1159580 (chemical genetic matrix, 2015).
The campaign covered roughly 5,500 compounds. About 2,000 (36%) were called active. Inconclusive results (about 18%) are left out. Cut-off read from the data, not from the text of the source: active = normalized growth mostly below about 0.91 (no sharp cut-off); inconclusive = no clear call, values can overlap the other calls; inactive = mostly above about 0.92. Some of the results follow.

Assay: chemical genetic growth profiling, strain panel (AID 1159580);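 note: tested at 20 µM; growth read once vehicle control cultures reached saturation at 30 °C; 1 = growth at the plate median or of vehicle wells; lower values mean less growth of the strain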
Conditions: S. cerevisiae deletion strains, growth OD

Measured: normalized growth

NC1(C(=O)O)CCc2cc(C(=O)O)ccc21 (stereo not drawn)
inactive: locus YAL040C, strain CLN3, stronger effect = lower value 0.959 | locus YER002W, strain NOP16, stronger effect = lower value 0.997 | locus YGR078C, strain PAC10, stronger effect = lower value 1.01 | locus YNL128W, strain TEP1, stronger effect = lower value 0.997 | locus YNL175C, strain NOP13, stronger effect = lower value 0.988 | locus YNL197C, strain WHI3, stronger effect = lower value 0.998 | locus YNL224C, strain SQS1, stronger effect = lower value 1.01 | locus YOR083W, strain WHI5 (second series), stronger effect = lower value 0.993
